Screening data from PubChem.
aSyn rescue: rescues yeast growth from alpha-synuclein toxicity. Yeast expressing alpha-synuclein, growth rescue, BacTiter-Glo, 24 h. Potency, µM (top dose mostly 46.1 µM), for the others: at the top dose growth rescue (activation), most hits filed as activators. 370,000 tested, 0.14% active. AID 652106; note: potency is the fitted concentration of half-maximal effect; % of control where 0% means no effect; nearly all actives have a fitted effect of over 65% in size
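Galactose-induced alpha-syn yeast (OD600=0.02, raffinose-pregrown) + pinned cpd, 24 hr, 30 deg C; growth by BacTiter-Glo luminescence. Growth restoration scores as activation.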
PTHR1 agonist: agonists of human PTHR1 parathyroid hormone receptor. 410,000 tested, 0.075% active. Potency, µM (titrated, usually from 115 µM), without a hit: at the top dose activation, most hits filed as activators. HEK293 GP2 PTHR1 cells, GloSensor cAMP luminescence, 1 h. AID 743266; note: potency is the fitted concentration of half-maximal effect; nearly all actives have a fitted effect of over 55% in size
Target sequence (Q03431 whole entry, looked up): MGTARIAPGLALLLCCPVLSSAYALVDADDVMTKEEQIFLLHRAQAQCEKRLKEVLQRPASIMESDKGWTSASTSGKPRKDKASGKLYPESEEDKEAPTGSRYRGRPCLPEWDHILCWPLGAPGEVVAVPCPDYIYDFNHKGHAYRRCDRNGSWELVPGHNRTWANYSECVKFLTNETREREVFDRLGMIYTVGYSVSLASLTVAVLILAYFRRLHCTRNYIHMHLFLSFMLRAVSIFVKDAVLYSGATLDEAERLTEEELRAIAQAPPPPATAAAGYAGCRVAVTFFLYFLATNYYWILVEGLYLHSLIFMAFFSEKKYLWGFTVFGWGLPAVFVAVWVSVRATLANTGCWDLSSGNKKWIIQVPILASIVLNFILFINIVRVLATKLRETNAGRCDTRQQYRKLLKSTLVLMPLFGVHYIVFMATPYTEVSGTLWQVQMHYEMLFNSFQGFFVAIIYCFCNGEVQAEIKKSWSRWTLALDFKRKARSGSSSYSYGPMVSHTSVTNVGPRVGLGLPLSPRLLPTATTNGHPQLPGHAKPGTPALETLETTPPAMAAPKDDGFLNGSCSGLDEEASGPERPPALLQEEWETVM
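HEK-293-derived GP2 cells expressing PTHR1 and a GloSensor cAMP reporter, 3,000/well, plated overnight, given luciferin plus IBMX (each 0.5 mM as added) for 1 h at 37 °C, then compound for 1 h at 37 °C. Luminescence was read after 15 min at room temperature.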
FUS suppressor: suppressors of FUS proteinopathy in yeast; AID 1347120; S. cerevisiae FUS-expressing, growth rescue, OD600, 24 h; 390,000 tested, 0.24% active; Potency, µM (top dose mostly 76.6 µM), actives largely listed as activators;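 note: potency is the fitted concentration of half-maximal effect; plate controls were DMSO vehicle for no effect and reference control for full effect; nearly all actives have a fitted effect of over 55% in size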
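Absorbance at 600 nm, taken 24hr after compound addition, measured rescue of FUS-yeast growth at 30C. Induction used 2% galactose with seeding at OD 0.005. Controls: CP55940 from 92uM final, DMSO only.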
LDHA inh: inhibitors of human lactate dehydrogenase A; purified LDHA, NADH/diaphorase-resazurin fluorescence; stronger effect = lower value; activity change, % (values are at about 110 or 230 µM); 480,000 tested, 0.15% active; AID 1347041; in the data active = activity change below about -30%; inconclusive = mostly about -25% to -30%;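 note: plate controls were DMSO wells for no effect and wells without enzyme for full effect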
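Human LDH5 (2 nM) was incubated with 0.06 mM NADH and 0.2 mM pyruvate for 5 min at room temperature in Tris pH 7.4. Remaining NADH was coupled through diaphorase/resazurin, and resorufin fluorescence was read at 0 and 20 min.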
Abeta yeast res: A-beta toxicity reversal in yeast. AID 1347071. 410,000 tested, 0.063% active. Potency, µM (highest dose often 46.1 µM), hits mostly activators. yeast expressing A-beta42, growth rescue, OD600, 48 h; response scale: 0% DMSO, 100% iron-clioquinol control; note: potency is the fitted concentration of half-maximal effect; nearly all actives have a fitted effect of over 55% in size
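Yeast growth medium received pinned compounds, then yeast cells expressing toxic A-beta were added; plates incubated at 30 C for 48 hr. Growth read as absorbance at 600 nm, normalized to DMSO and equimolar FeCl3 plus clioquinol controls.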
TDP43 rescue: inhibitors of TDP-43 toxicity in yeast; TDP-43 expressing yeast growth rescue, BacTiter-Glo, 24 h; Potency, µM (highest dose often 46.1 µM), for the others: top-dose growth rescue (activation), usual class: activators; 410,000 tested, 1.8% active; AID 652104; note: potency is the fitted concentration of half-maximal effect; % of control where 0% means no effect; nearly all actives have a fitted effect of over 50% in size
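Luminescence from BacTiter-Glo reports growth of TDP-43-expressing yeast after 24 hr at 30 deg C with compound. Cells were raffinose-pregrown to mid-log, then seeded in galactose medium at OD600=0.02.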
* hit, by the source's call; i = inactive; ? = inconclusive; / = no result shown; ! = not confirmed by another sample. Rows were chosen to be rich in hits. Some 1.9% of all compounds tested hit in one or more screens of this group. Unless noted, calls come from the whole dose curve; as a rule, active = well fitted curve in the direction sought with a large enough effect; inconclusive = small, poorly fitted or top-dose-only effect, or another doubt; inactive = no such curve, though single readings can be large; an effect the other way counts as inactive or inconclusive.

SMILES	aSyn rescue	PTHR1 agonist	FUS suppressor	LDHA inh	Abeta yeast res	TDP43 rescue
O=[N+]([O-])c1ccc(S(=O)(=O)Nc2ccncc2)cc1	2.1%	-18.2%	i	-3.2	i	15.1%
Cc1nc(CN2CCN(S(=O)(=O)c3ccc(Cl)cc3)CC2)cs1	/	/	/	-7.2	/	/
COc1ccc(NC(=O)CSCc2cnn(-c3ccccc3)c2-n2cccc2)cc1	/	i	?	3.7	i	15.8µM*
COc1ccc(/C=N/N=C2/NC(=O)C(CC(=O)O)S2)cc1OCc1ccc(Cl)cc1Cl (stereo not given)	7.4%	i	?	-45.5*	i	11.6%
COC(=O)c1ccccc1NC(=O)CN1C(=O)COc2ccc(Cl)cc21	/	i	i	-5.8	i	12.6µM*
COc1cccc(NC(=O)CCS(=O)(=O)c2cc(-c3cc(C)no3)ccc2OC)c1	/	/	/	-2.4	/	/
Fc1ccc(CSc2nnc(-c3cccnc3)o2)cc1	1.8%	-13.8%	i	1.3	i	?
COC(=O)c1sccc1NC(=O)Nc1ccccc1F	-17.7%	-43.0%	i	-6.1	i	29.7%
CCOc1cc(C(=O)O/N=C(\N)c2ccccn2)cc(OCC)c1OCC	-23.9%	-2.2%	i	-1.2	i	12.7%
N/C(=N\OC(=O)c1cccs1)c1ccc(Cl)cc1	-53.9%	-30.0%	i	-3.2	i	-27.5%
CCOc1ccc(CCNC(=O)c2c(C)oc3ncn(CC(C)C)c(=O)c23)cc1	/	i	i	-3.7	i	20µM*
COc1cccc(CNC(=O)c2ccc3oc(=O)n(Cc4ccccc4)c3c2)c1	/	-8.8%	i	-1.4	?	25.1µM*
CSc1nc2ccccc2n1Cc1cccc(F)c1	-0.2%	-21.2%	i	-0.5	i	17.8µM*
Cc1cc(C)cc(C(=O)N(Cc2ccncc2)C2CC2)c1	/	/	/	17.7	/	/
COC(=O)CCNC(=O)c1ccc(COC(C)=O)cc1	/	/	/	1.8	/	/
NNc1ccc(Cc2ccc(Cl)cc2Cl)nn1	0.9%	-12.1%	i	-1.4	i	-6.3%
COc1ccc(CC(=O)NCCS(=O)(=O)N2CCN(c3ccccc3)CC2)cc1	2.7%	-21.4%	i	0.0	i	0.0%
O=C(NCC(c1cccs1)N1CCOCC1)c1cc(=O)c2cc(Br)ccc2o1 (stereo not given)	/	/	/	-31.2*	/	/
Cc1ccc2c(CN(C)CCOc3ccccc3C)cc(=O)oc2c1	/	/	/	-0.9	/	/
Cc1ccc(O)c(C(=O)/C=C/c2ccc3c(c2)OCCO3)c1	-1.8%	-41.4%	i	-1.5	i	17.8µM*
C[C@@H](C(=O)NCCc1ccccc1)N1C(=O)N2CCc3c([nH]c4ccccc34)[C@@]2(C)C1=O	?	-29.9%	i	2.3	i	35.5µM*
O=C(OCc1ccccc1F)c1cc([N+](=O)[O-])ccc1N1CCOCC1	5.3%	-17.7%	/	-10.1	i	35.5µM*
N#C/C(=C/c1cccc(O)c1)C(=O)Nc1ccc(N2CCOCC2)cc1	/	/	/	-4.4	/	/
Cc1c(C(=O)NCCSCc2ccc(F)cc2)cnn1-c1ccc(Cl)cc1	11.2%	-15.9%	i	-2.4	i	12.6µM*
CCc1c(C)nc2ncnn2c1NC1CCCc2ccccc21 (stereo not given)	7.7%	-21.8%	i	2.9	12.6µM*	22.3%
SMILES	aSyn rescue	PTHR1 agonist	FUS suppressor	LDHA inh	Abeta yeast res	TDP43 rescue
N/C(=N\OC(=O)c1cccc(Cl)c1)c1ccccn1	-12.8%	-35.2%	i	-7.8	i	?
CCOC(=O)C1CCN(C2=NC(=O)/C(=C/c3ccc(Cl)cc3)S2)CC1	5.7%	-54.2%	i	-2.7	i	20µM*
CC1Cc2ccccc2N1C(=O)COC(=O)c1ccc(Cl)c([N+](=O)[O-])c1 (stereo not given)	/	/	/	4.4	/	/
COC(=O)c1ccc2nc(-c3ccco3)c(Cc3cccc(F)c3)n2c1	?	i	i	1.5	i	14.1µM*
COc1ccc(N2CCN(S(=O)(=O)c3c(C)nc4scc(C)n4c3=O)CC2)cc1	-51.1%	-21.0%	i	0.7	i	14.1µM*!
O=C1/C(=C/c2ccc3ccccc3c2)COc2ccccc21	/	/	/	10.0	/	/
O=C(Cc1cccc2cccnc12)NC1CCS(=O)(=O)C1 (stereo not given)	/	/	/	2.9	/	/
